Drawing on PubChem BioAssay (Tox21), this text covers Potency for 7 molecules.

A number with no mark means an inactive call. Inconclusive results are not listed. Calls of active or inactive are those of the source. Unless noted, calls follow the shape of the dose curve; as a rule, active = well fitted curve in the direction sought with a large enough effect in the repeat runs; inconclusive = weak or mixed curves; inactive = no such curve, though single readings can be large; an effect the other way counts as inactive or inconclusive.

Test [1] in a line: A CellTox Green Cytotoxicity Assay to monitor cytotoxicity in HepG2 cells - 8 hour (AID 1224890). Also: nearly all actives have a fitted effect of over 45% in size. In short, it runs like this:
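HepG2 cells, 600/well, preincubated 5 h with CellTox Green dye, then exposed to Tox21 compounds in DMSO at 37 C for up to 40 h. Dead-cell DNA fluorescence read at the indicated time point.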

Test [2] is described as follows: qHTS assay to identify small molecule antagonists of the estrogen receptor alpha (ER-alpha) signaling pathway using the BG1 cell line in the presence of 0.1 nM 17-beta-estradiol - cell viability counter screen (AID 1259241). Also: nearly all actives have a fitted effect of over 40% in size. In short, it runs like this: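 Viability in VM7Luc4E2 cells after 22 hr compound exposure under 0.1 nM 17beta-estradiol stimulation, by CellTiter-Fluor.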
For orientation: Quantitative high-throughput screening tests each substance at several concentrations.

A short description of test [3]: qHTS assay to identify small molecule antagonists of the androgen receptor (AR) signaling pathway using the MDA cell line in the presence of 0.5 nM R1881 - cell viability counter screen (AID 1259242). Also: nearly all actives have a fitted effect of over 45% in size. In a few lines: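 MDA-kb2 cells (MMTV-luciferase, AR/GR responsive) were treated with compounds plus 0.5 nM R1881 (final) for 16 hr at 37C, 0% CO2. Viability was then read in the same wells as live-cell protease fluorescence (CellTiter-Fluor, 30 min).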

Test [4] concerns the target Androgen receptor (Homo sapiens) (UniProt P10275). As to the kind of experiment: qHTS assay to identify small molecule antagonists of the androgen receptor (AR) signaling pathway using the MDA cell line in the presence of 0.5 nM R1881 (AID 1259243). Also: nearly all actives have a fitted effect of over 50% in size. Also: potency is read from the fitted curve at half-maximal effect. In a few lines: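 MDA-kb2 cells (MMTV-luciferase, responsive to AR and GR) at 3,000/well, rested 5 h at 37C, 0% CO2, then given compounds plus 0.5 nM R1881 (final) for 16 hr. Luciferase read with ONE-Glo after 30 min at room temperature.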

Test [5] is described as follows: qHTS assay to identify small molecule phospholipidosis (PLD) inducers (AID 1259344; active = well fitted curve in the direction sought with a large enough effect; an effect the other way counts as inactive or inconclusive). In short, it runs like this: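 Quantitative HTS in HepG2: compound plus LipidTOX Red dye for 24 h, paraformaldehyde fixation with Hoechst 33342, widefield high-content imaging; amiodarone as positive and DMSO as negative control.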
Test [6] in a line: qHTS assay to identify small molecule HDAC inhibitors - cell viability counter screen (AID 1259365). Also: series mostly up to about 92 µM; nearly all actives have a fitted effect of over 50% in size. In short, it runs like this: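 Cytotoxicity was gauged in wild-type HCT-116 cells after a brief 2hr treatment with DMSO-dissolved compounds at 37C and 5% CO2, using CellTiter-Glo luminescence developed for 30min at room temperature.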
A short description of test [7]: qHTS assay to identify small molecule agonists of the sonic hedgehog signaling (Shh) pathway - cell viability counter screen (AID 1259366). Also: nearly all actives have a fitted effect of over 50% in size. In short, it runs like this:
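Stable Gli1-Luc NIH/3T3 clone, 2,000 cells/well. Compound exposure 24hr at 37C. Read-out: CellTiter-Fluor fluorescence.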

Test [8] is described as follows: qHTS assay to identify small molecule antagonists of the sonic hedgehog signaling (Shh) pathway - cell viability counter screen (AID 1259367). Also: nearly all actives have a fitted effect of over 55% in size. In a few lines:
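Seed 3T3 Gli1-Luc cells at 2,000 per well; incubate 4 hr; add compound in DMSO, then conditioned medium; incubate at 37C with 5% CO2; add CellTiter-Fluor after 23 hr; read fluorescence 1 hr later.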

The nature of test [9]: qHTS assay to identify small molecule agonists of the sonic hedgehog signaling (Shh) pathway (AID 1259368; calls by dose curve;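 also: NIH/3T3-derived 3T3Gli1-Luc cells carrying a stable Gli1-driven firefly luciferase reporter; series mostly up to about 92 µM; nearly all actives have a fitted effect of over 15% in size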). In short, it runs like this: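 NIH/3T3-derived 3T3Gli1-Luc cells with stably integrated Gli1-driven firefly luciferase, 2,000 cells/well, compounds added after 4 hr. Incubated 24 hr at 37C, 5% CO2; luminescence read after 30 min with luciferase reagent at room temperature.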

Test [10] is described as follows: qHTS assay to identify small molecule agonists of the estrogen receptor beta (ER-beta) signaling pathway - cell viability counter screen (AID 1259380). Also: nearly all actives have a fitted effect of over 30% in size. In short, it runs like this:
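ER-beta-UAS-bla HEK293T cells in medium with 2% charcoal-stripped FBS, pre-incubated 6 hr, then treated 16 hr at 37C. Cytotoxicity read in the same wells by CellTiter-Glo luminescence after 30 min at room temperature.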

Test [11] addresses Androgen receptor (Homo sapiens) (UniProt P10275). Put plainly: qHTS assay to identify small molecule agonists of the androgen receptor (AR) signaling pathway in the presence of an antagonist (AID 1259381; calls by dose curve; also: nearly all actives have a fitted effect of over 15% in size). In a few lines:
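MDA-kb2 cells carrying MMTV-luciferase (AR/GR responsive), 3,000 cells/well, co-treated with 3.0 uM nilutamide final. Compounds at 15 concentrations, 16 hr at 37C without CO2. Luciferase luminescence read after 30 min with ONE-Glo.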

Test [12] can be described thus: qHTS assay to identify small molecule antagonists of the estrogen receptor beta (ER-beta) signaling pathway - cell viability counter screen (AID 1259382). Also: series mostly up to about 92 µM; nearly all actives have a fitted effect of over 55% in size. In a few lines:
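ER-beta-UAS-bla HEK293T cells in 2% charcoal-stripped FBS medium, treated with compound plus 1 nM 17-beta-estradiol for 16 h at 37C. Viability read by CellTiter-Glo luminescence after 30 min at room temperature in the same wells.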

For test [13], the target named is Estrogen receptor (Homo sapiens) (UniProt P03372). As to the kind of experiment: qHTS assay to identify small molecule agonists of the estrogen receptor alpha (ER-alpha) signaling pathway in the presence of an antagonist (AID 1259383; calls by dose curve; also: top concentration of the series differs between compounds; nearly all actives have a fitted effect of over 15% in size). In short, it runs like this:
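VM7Luc4E2 cells express endogenous full-length ER-alpha with an ERE-luciferase reporter and were hormone-deprived for 5 days. Compounds at 15 concentrations were added with 10.0nM ICI-182,780 for 22hr at 37C. Luminescence was read with ONE-Glo.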

A short description of test [14]: qHTS assay to identify small molecule agonists or antagonists of the thyroid stimulating hormone receptor (TSHR) signaling pathway - wild type cell line counter screen (AID 1259384; calls by dose curve). In a few lines:
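Wild-type Hek293 cells, 800/well, 18 h at 37C, then compound with Ro20-1724 for 30 min RT. cAMP by HTRF (cAMP-d2/anti-cAMP cryptate), 1 h RT, fluorescence read. 15 concentrations, triplicates.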

Test [15] is described as follows: qHTS assay to identify small molecule HDAC inhibitors (AID 1259364). Also: nearly all actives have a fitted effect of over 45% in size. Also: potency is read from the fitted curve at half-maximal effect. In a few lines:
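Wild-type HCT-116 cells, plated overnight at 37 C, exposed to compounds 2 hr at 37 C; luminogenic HDAC-Glo substrate then added 30 min at room temperature. Luminescence reports relative endogenous class I/II HDAC activity.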

In test [16] the target is Estrogen receptor beta (Homo sapiens) (UniProt Q92731). Put plainly: qHTS assay to identify small molecule agonists of the estrogen receptor beta (ER-beta) signaling pathway (AID 1259377; active = well fitted activation curve with a large enough effect in the signal ratio in the repeat runs, not every such curve was filed as active; the % refers to the signal ratio). In short, it runs like this:
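Measured by fluorescence intensity from a B/G FRET beta-lactamase substrate (2 h, room temperature) in ER-beta-UAS-bla HEK293T cells treated with DMSO-dissolved compounds for 16 hr at 37C and 5% CO2.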

For test [17] the target is unchanged. Put plainly: qHTS assay to identify small molecule antagonists of the estrogen receptor beta (ER-beta) signaling pathway (AID 1259378; active = well fitted inhibition curve with a large enough effect in the signal ratio in the repeat runs, not every such curve was filed as active; the % refers to the signal ratio). In a few lines:
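ER-beta-UAS-bla HEK293T cells in 2% charcoal-stripped FBS medium treated with compound plus 1nM final 17-beta-estradiol for 16 hr at 37C. Beta-lactamase reporter read by FRET substrate fluorescence after 2 hours at room temperature.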

Test [18] is described as follows: qHTS assay to identify small molecule agonists of the androgen receptor (AR) signaling pathway in the presence of an antagonist - cell viability counter screen (AID 1259379).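 Also: MDA-kb2 human breast cancer cells carrying an MMTV luciferase reporter; series mostly up to about 92 µM; nearly all actives have a fitted effect of over 25% in size.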 In a few lines:
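MDA-kb2 cells (MMTV-luciferase, AR/GR), 3,000/well, 5 h attachment, then 3.0 µM nilutamide (final) and compounds at 15 concentrations. Viability by CellTiter-Fluor fluorescence after 16 h at 37 °C, 0% CO2, in the reporter wells.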

Test [19] deals with Estrogen receptor (Homo sapiens) (UniProt P03372). Put plainly: qHTS assay to identify small molecule antagonists of the estrogen receptor alpha (ER-alpha) signaling pathway using the BG1 cell line in the presence of 0.1 nM 17-beta-estradiol (AID 1259244). Also: nearly all actives have a fitted effect of over 50% in size. In short, it runs like this:
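VM7Luc4E2 cells (endogenous full-length ER-alpha, 4×ERE-luciferase), kept 5 days in phenol red-free, charcoal-stripped FBS medium; 4,000 cells/well. Compounds added with 0.1 nM (final) 17beta-estradiol, 22 hr at 37C; luminescence read with ONE-Glo after 30 min.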

A short description of test [20]: qHTS assay to identify small molecule antagonists of the sonic hedgehog signaling (Shh) pathway (AID 1259369; calls by dose curve; also: nearly all actives have a fitted effect of over 45% in size). In short, it runs like this: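 NIH/3T3-derived Gli1-Luc reporter cells plated 4 h, dosed with compound, then stimulated with conditioned medium for 24 h at 37 C. Firefly luciferase luminescence read after 30 min with detection reagent at room temperature.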

Chain of Estrogen receptor (Homo sapiens) (P03372 whole entry, looked up): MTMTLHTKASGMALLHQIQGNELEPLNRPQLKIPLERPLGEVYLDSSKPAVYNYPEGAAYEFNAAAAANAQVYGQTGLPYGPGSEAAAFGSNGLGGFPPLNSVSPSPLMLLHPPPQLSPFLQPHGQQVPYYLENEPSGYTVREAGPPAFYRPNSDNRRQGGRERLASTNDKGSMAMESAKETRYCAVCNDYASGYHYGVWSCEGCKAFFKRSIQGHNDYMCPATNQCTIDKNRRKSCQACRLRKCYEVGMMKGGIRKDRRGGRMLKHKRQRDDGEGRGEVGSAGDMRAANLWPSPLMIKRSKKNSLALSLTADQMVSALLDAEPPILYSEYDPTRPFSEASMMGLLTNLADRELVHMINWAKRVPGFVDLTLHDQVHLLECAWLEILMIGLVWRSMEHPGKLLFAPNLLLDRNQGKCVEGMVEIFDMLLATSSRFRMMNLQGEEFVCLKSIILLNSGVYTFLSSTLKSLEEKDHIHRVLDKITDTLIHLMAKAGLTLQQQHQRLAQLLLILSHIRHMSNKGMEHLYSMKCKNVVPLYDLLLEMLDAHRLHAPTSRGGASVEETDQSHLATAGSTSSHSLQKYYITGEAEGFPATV
Chain of Estrogen receptor beta (Homo sapiens) (Q92731 whole entry, looked up): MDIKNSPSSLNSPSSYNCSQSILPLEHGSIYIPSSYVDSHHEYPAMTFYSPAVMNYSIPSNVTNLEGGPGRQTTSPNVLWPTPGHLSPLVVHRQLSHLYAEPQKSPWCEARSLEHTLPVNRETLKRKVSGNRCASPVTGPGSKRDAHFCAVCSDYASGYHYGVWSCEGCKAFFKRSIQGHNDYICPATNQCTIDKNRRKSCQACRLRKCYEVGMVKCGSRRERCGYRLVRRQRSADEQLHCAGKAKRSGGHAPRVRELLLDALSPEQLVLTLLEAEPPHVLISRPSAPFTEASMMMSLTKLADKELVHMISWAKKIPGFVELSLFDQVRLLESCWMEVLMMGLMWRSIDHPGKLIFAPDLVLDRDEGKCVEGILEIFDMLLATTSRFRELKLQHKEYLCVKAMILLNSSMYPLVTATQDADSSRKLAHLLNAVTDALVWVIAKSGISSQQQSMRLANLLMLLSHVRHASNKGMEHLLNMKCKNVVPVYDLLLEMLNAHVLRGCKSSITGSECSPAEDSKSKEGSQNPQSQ
Chain of Androgen receptor (Homo sapiens) (P10275 whole entry, looked up): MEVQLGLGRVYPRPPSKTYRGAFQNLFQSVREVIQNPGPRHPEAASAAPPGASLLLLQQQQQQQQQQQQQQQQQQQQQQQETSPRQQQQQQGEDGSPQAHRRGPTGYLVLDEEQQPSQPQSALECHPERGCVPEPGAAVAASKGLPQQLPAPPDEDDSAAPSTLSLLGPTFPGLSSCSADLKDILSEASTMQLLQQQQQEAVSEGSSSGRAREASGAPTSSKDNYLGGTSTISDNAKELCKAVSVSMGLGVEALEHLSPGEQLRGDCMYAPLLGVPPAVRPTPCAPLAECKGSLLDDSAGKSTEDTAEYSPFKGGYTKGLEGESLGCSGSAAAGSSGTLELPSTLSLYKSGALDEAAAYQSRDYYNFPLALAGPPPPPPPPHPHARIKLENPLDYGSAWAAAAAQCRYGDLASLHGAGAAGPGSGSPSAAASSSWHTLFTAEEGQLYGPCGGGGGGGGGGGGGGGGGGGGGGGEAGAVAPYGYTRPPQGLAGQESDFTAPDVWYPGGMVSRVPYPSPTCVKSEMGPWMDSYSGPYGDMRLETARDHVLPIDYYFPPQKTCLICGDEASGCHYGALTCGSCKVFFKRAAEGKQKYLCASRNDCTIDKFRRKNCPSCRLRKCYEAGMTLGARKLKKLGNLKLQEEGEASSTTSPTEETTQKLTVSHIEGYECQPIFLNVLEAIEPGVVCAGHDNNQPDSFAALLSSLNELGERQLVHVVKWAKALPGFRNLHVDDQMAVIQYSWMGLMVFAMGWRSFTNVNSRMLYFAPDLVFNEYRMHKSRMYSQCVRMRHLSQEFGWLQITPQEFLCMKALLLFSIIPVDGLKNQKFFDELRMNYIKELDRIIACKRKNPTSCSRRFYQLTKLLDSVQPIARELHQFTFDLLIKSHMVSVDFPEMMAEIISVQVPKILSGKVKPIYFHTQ

Regarding `COC(=O)C1=C(C)NC(C)=C(C(=O)OC(C)(C)CN(C)CCC(c2ccccc2)c2ccccc2)C1c1cccc([N+](=O)[O-])c1` (stereo not drawn), the Potency result in [1], in test [2], in test [3], in test [5], in [6] and in test [7] was “inactive” throughout. The Potency entry in test [8], in test [9], in test [10], in test [11], in test [12] and in test [13] was “inactive” throughout. For the same molecule, in test [14], the Potency result is “inactive”. In addition, the Potency in test [4] is 26.6 µM (active).

In the case of `C1=CCC2CC=CC2C1` (stereo not drawn), the Potency result in test [1], in test [2], in test [3], in [4], in test [15] and in [6] was “inactive” in each case. The Potency result in [7], in test [8], in test [9], in [16], in test [17] and in test [18] was “inactive” each time. The Potency entry in [10], in test [11], in test [12] and in test [14] was “inactive” in each case.

Take `CC1CCCC(=O)C1=O` (stereo not drawn): the Potency entry in [1], in test [2], in [3], in test [4], in test [19] and in [15] was “inactive” in each case. Further, the Potency result in [6], in test [7], in test [8], in [9], in [20] and in [16] was “inactive” each time. Also, the Potency entry in test [17], in test [18], in test [10], in test [11], in [12] and in test [13] was “inactive” throughout.

In the case of `CCCCOCCOC(=O)c1cccnc1`, the Potency entry in test [1], in [2], in [3], in test [4], in test [19] and in test [15] was “inactive” throughout. The Potency result in test [6], in test [8], in [9], in test [20], in [16] and in test [17] was “inactive” each time. Besides, the Potency entry in [18], in [10], in test [11], in [12], in test [13] and in test [14] was “inactive” throughout.

On to `CCCCCCCCCCCCCC(=O)OCC(O)CO` (stereo not drawn), for which the Potency entry in test [1], in [2], in test [3], in test [4], in test [15] and in test [6] was “inactive” in each case. For the same molecule, the Potency entry in test [8], in test [9], in test [20], in test [16], in test [17] and in [18] was “inactive” in each case. Also, the Potency entry in test [10], in [11], in test [12] and in test [14] was “inactive” each time.

As for `O=C(O)CCC(=O)c1ccc(-c2ccccc2)cc1`, the Potency entry in [1], in [2], in test [3], in [4], in test [5] and in test [6] was “inactive” each time. For the same molecule, the Potency entry in test [7], in test [8], in test [9], in test [20], in test [16] and in test [18] was “inactive” each time. Further, the Potency result in [10], in [11], in test [12] and in test [14] was “inactive” each time. The Potency in [15] is 13.3 µM (active).

As to `O=C(O)/C=C/c1ccc(O)c(O)c1`, the Potency entry in [1], in test [2], in test [3], in test [4], in test [15] and in test [6] was “inactive” throughout. For the same molecule, the Potency entry in [7], in [8], in test [9], in test [20], in test [18] and in test [10] was “inactive” throughout. Moreover, the Potency result in test [11] and in test [12] was “inactive” in each case.
